An excerpt weighted towards active compounds, which were near 7.3% of everything screened.
Rab9 prom act: qHTS Assay for Rab9 Promoter Activators; Huh7 Rab9 promoter-luciferase reporter, luminescence, 24 h; Potency, µM (series often up to 9.22 µM), hits mostly activators; 2.8% of 320,000 active; AID 485297, 2010; note: nearly all actives have a fitted effect of over 60% in size
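Cells were plated at 1500 per well in reduced-serum medium with 10% FBS and left 2 h. Compound in DMSO was then added for 24 h at 37 °C. Reporter signal was read by luminescence after 10 min with luciferase detection reagent.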
SMN2 splice enh: qHTS Assay for Enhancers of SMN2 Splice Variant Expression; HEK293 SMN2-luciferase splicing reporter, luminescence, 30-36 h; Potency, µM (highest dose often 46.1 µM), usual class: activators; 2.8% of 210,000 active; AID 1458, 2008; note: nearly all actives have a fitted effect of over 55% in size
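HEK293 cells carry an SMN2 minigene-luciferase reporter in which exon 7 inclusion puts luciferase in frame. Cells were seeded at 2000 cells/well, attached for 10-12 hours, then exposed to compounds for 30-36 hours at 37C before ONE-Glo luminescence.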
FLuc counter: qHTS profiling assay for firefly luciferase inhibitor/activator using purifed enzyme and Km concentrations of substrates (counterscreen for miR-21 project) | purified FLuc, Km substrates, luminescence inhibition | Luciferin 4-monooxygenase (Photinus pyralis), P08659 | Potency, µM (top dose mostly 57.5 µM), usual class: inhibitors | 6.9% of 360,000 active; note: nearly all actives have a fitted effect of over 55% in size
Target sequence (P08659 whole entry, looked up): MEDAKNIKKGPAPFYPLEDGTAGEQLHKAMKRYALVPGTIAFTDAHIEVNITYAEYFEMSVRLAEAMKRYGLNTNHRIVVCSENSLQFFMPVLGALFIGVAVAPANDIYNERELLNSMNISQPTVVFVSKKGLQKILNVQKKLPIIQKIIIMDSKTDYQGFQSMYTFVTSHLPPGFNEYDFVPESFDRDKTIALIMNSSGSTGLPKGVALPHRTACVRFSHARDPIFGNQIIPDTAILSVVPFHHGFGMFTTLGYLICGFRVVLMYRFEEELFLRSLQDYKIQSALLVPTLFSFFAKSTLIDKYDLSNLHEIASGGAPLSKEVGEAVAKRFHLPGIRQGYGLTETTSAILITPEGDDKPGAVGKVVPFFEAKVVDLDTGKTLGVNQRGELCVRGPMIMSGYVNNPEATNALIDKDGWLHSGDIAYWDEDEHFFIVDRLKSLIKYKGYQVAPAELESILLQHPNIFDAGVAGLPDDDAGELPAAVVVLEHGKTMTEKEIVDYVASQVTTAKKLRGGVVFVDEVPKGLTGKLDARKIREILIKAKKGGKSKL
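Purified P. pyralis luciferase (10nM final) with 10uM D-luciferin and 10uM ATP (Km levels) in 50mM Tris acetate pH 7.5, 10mM Mg acetate, 0.01% Tween-20, 0.05% BSA; qHTS 6-point titration, ~60 µM downward; luminescence read.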
Luc counter: Counterscreen for Luciferase (Kinase-Glo TM) Inhibition; 0.28% of 200,000 active; Luciferin 4-monooxygenase (Photuris pensylvanica), Q27757; Kinase-Glo luciferase, ATP luminescence, 8 min; Potency, µM (highest dose often 38.3 µM), usual class: inhibitors; AID 1379, 2008; note: nearly all actives have a fitted effect of over 60% in size
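Light output from Kinase-Glo luciferase with luciferin and 10 uM ATP in 50 mM imidazole pH 7.2, KCl, MgCl2, Tween 20, BSA; compound pin-delivered, 8-min ambient incubation, then luminescence read.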
NPC1 prom act: qHTS Assay for NPC1 Promoter Activators | Huh7 NPC1 promoter luciferase reporter, 24 h | Potency, µM (series often up to 9.22 µM), actives largely listed as activators | 2.4% of 320,000 active | AID 485313, 2010; note: nearly all actives have a fitted effect of over 60% in size
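Readout is luciferase luminescence, reflecting NPC1 promoter activation in stably transfected Huh7 cells after 24 h compound exposure at 37 °C in reduced-serum medium with 10% FBS.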
Numbers stand for hits; [ ] = another dose, or the depositor's remark. Calls come from the whole dose curve; as a rule, active = well fitted curve in the direction sought with a large enough effect; inconclusive = small, poorly fitted or top-dose-only effect, or another doubt; inactive = no such curve, though single readings can be large; an effect the other way counts as inactive or inconclusive.

`Cc1cccc(C)c1NC(=O)c1ccc(-c2ccc(Cl)cc2Cl)o1` gave Rab9 prom act inactive, SMN2 splice enh inactive, FLuc counter inactive, Luc counter inactive and NPC1 prom act inactive.
Screening Nc1ccccc1SC1CC(=O)N(c2ccc(Cl)c(Cl)c2)C1=O (stereo not given) returned Rab9 prom act inactive, FLuc counter inactive and NPC1 prom act inactive.
Cc1ccc(S(=O)(=O)NC(=O)O[C@@H]2C(=O)c3cc(Br)ccc3O[C@H]2c2ccc3c(c2)OCO3)cc1 was read as Luc counter inactive.
O=C(c1ccccc1)c1coc2ccc(O)c(Cl)c12 was read as Rab9 prom act inactive, SMN2 splice enh inactive, FLuc counter inconclusive, Luc counter inactive and NPC1 prom act inactive.
For O=C(CNC(=O)c1ccco1)Nc1ccc2c(c1)OCCO2 the results were Rab9 prom act 1µM, FLuc counter 6µM and NPC1 prom act 1.8µM.
Screening Cc1ccccc1NC(=O)CSc1c(C(C)C)cnc2c1c(=O)n(C)c(=O)n2C returned FLuc counter inactive.
For CC(C)OC(=O)Nc1ccc(-c2ccc(NC(=O)OC(C)C)cc2Cl)c(Cl)c1 the results were Rab9 prom act inactive, FLuc counter inactive and NPC1 prom act inactive.
`O=C(N/N=C/c1ccccn1)c1ccc([N+](=O)[O-])cc1Cl` gave Rab9 prom act inactive, FLuc counter 19µM and NPC1 prom act inactive.
O=C(NNC(=O)c1cc(-c2ccc(Cl)c(Cl)c2)nc2ccccc12)Nc1ccccc1 was read as Rab9 prom act inactive, SMN2 splice enh inactive, FLuc counter 6.75µM, Luc counter inactive and NPC1 prom act inactive.
`Cc1ccc(C2=Nc3ccc(Br)cc3C(c3ccncc3)=NN2)cc1` gave Rab9 prom act inactive, SMN2 splice enh inactive, FLuc counter 27µM, Luc counter inactive and NPC1 prom act inactive.
Screening O=C1/C(=C\c2ccc(Br)o2)Cc2ccccc21 returned Rab9 prom act inactive, SMN2 splice enh inactive, FLuc counter 15µM, Luc counter inactive and NPC1 prom act inactive.
`Fc1ccc(-c2csc(Nc3ccccn3)n2)c(F)c1` gave Rab9 prom act 2.8µM, FLuc counter 0.6µM and NPC1 prom act 1.6µM.
For CCc1nn(CC(=O)NCCc2ccc(OC)c(OC)c2)c(=O)c2cc3occc3n12 the results were SMN2 splice enh inactive and FLuc counter inactive.
Screening Cc1sc(NC(=O)Nc2ccccc2)c(C(N)=O)c1C returned Rab9 prom act 2µM, FLuc counter 7.57µM, Luc counter inactive and NPC1 prom act inconclusive.
`O=C(COc1ccccc1F)Nc1ccccc1C(=O)OCc1cc(=O)n2nc(C3CC3)sc2n1` gave FLuc counter inactive.
For COc1ccc(C(=O)CCc2ccccc2)cc1 the results were Rab9 prom act inconclusive, FLuc counter 16.9µM and NPC1 prom act inconclusive.
`CSc1ccc(Nc2nn(-c3ccc(OC(F)(F)F)cc3)nc2C(C)=O)cc1` gave SMN2 splice enh inactive and FLuc counter inactive.
`Cc1ccc(O)c(NC(=O)c2cccc(S(=O)(=O)N3CCCCC3)c2)c1` gave Rab9 prom act inactive, SMN2 splice enh 4.47µM, FLuc counter inactive, Luc counter inactive and NPC1 prom act inactive.
CC(C)(C)c1ccc(-c2noc(CCC(=O)Nc3cccnc3)n2)cc1 was read as Rab9 prom act inactive, FLuc counter 1.7µM and NPC1 prom act inactive.
CCOC(=O)c1ccc2c(c1)n(CC)c(C)[n+]2CC was read as Rab9 prom act inactive, SMN2 splice enh inactive, FLuc counter inactive, Luc counter inactive and NPC1 prom act inactive.
CCN(CC)c1ccc(C=Nc2ccccc2C)c(O)c1 was read as Rab9 prom act inconclusive, SMN2 splice enh inactive, FLuc counter 1.3µM, Luc counter inactive and NPC1 prom act inconclusive.
For CSc1nc2ccc3nc(NC(=O)c4ccc(C)cc4)sc3c2s1 the results were Rab9 prom act inactive, SMN2 splice enh inactive, FLuc counter inactive, Luc counter inactive and NPC1 prom act inactive.
Screening CCN(CC)CCCNC(=O)c1c(C)oc2ncn(CC(C)C)c(=O)c12 returned FLuc counter inactive.
`CC(C)c1ccccc1NC(=O)CN1C(=O)c2cccc3cccc1c23` gave SMN2 splice enh inactive and FLuc counter inactive.
Screening Cc1ccc(NC(=O)N2CCCc3ccccc32)cc1 returned Rab9 prom act inactive, FLuc counter inconclusive, Luc counter inactive and NPC1 prom act inactive.
`O=C(Nc1ccc2nn(-c3ccccc3)nc2c1)c1cccs1` gave Rab9 prom act 3.55µM, SMN2 splice enh inconclusive, FLuc counter inactive[2.3 µM], Luc counter inactive and NPC1 prom act inconclusive.
Screening Cc1ccc(-c2cn3c(n2)sc2cc(C(=O)NCCCc4ccccc4)ccc23)c(C)c1 returned FLuc counter inactive.
CC(C)c1cc(-c2nc(-c3ccc(Cl)cc3)no2)n[nH]1 was read as FLuc counter 9.5µM.
For C#CCn1c(/C=C/c2ccc(Cl)cc2)nc2ccccc21 the results were SMN2 splice enh 2.51µM and FLuc counter 0.19µM.
Screening CC(=O)NNc1ncnc2c1cnn2-c1ccc(C)c(C)c1 returned Rab9 prom act inactive, SMN2 splice enh inactive, FLuc counter inconclusive, Luc counter inactive and NPC1 prom act inactive.
For COc1cc2c(C#N)c(N3CCCC3)nc(N)c2c(N)n1 the results were Rab9 prom act inactive, FLuc counter 16.9µM and NPC1 prom act inactive.
For O=c1cc(-c2ccccc2)[nH]n1-c1nc2ccccc2[nH]1 the results were Rab9 prom act inactive, SMN2 splice enh inactive, FLuc counter 19µM, Luc counter inactive and NPC1 prom act inactive.
CN(C)c1ccc(-c2nc3ccccc3c(=O)[nH]2)cc1 was read as Rab9 prom act 0.25µM, FLuc counter 0.6µM and NPC1 prom act 0.35µM.
For Cn1c(N)c(C(=O)Nc2ccccc2F)sc1=S the results were Rab9 prom act inactive, FLuc counter inactive and NPC1 prom act inactive.
Screening O=C(C[C@@H]1C=Cc2ccccc2N1C(=O)c1ccccc1)c1ccccc1 returned SMN2 splice enh inactive[9.22 µM] and Luc counter inactive[7.66 µM].
For O=C(c1cccc([N+](=O)[O-])c1)N1c2ncnn2C2(CCCCC2)[C@@H]2CCCC[C@@H]21 the results were FLuc counter inactive.
For C=C(C)C(O)/C=C/c1ccc(C(F)(F)F)cc1 (stereo not given) the results were SMN2 splice enh inactive and Luc counter inactive.

Compound activity deposited in PubChem BioAssay by National Center for Advancing Translational Sciences (NCATS).
